PubChem BioAssay AID1159580 (chemical genetic matrix, 2015)
Where “and” joins values, the source holds several entries; their conditions need not be identical. Equal entries are not always repeated. About 2,000 (36%) of roughly 5,500 compounds were called active. Inconclusive results (about 18%) are left out. Rule as the data show it: active = normalized growth mostly below about 0.91 (no sharp cut-off); inconclusive = no clear call, values can overlap the other calls; inactive = mostly above about 0.92. This is one part of the list.

Experiment: chemical genetic growth profiling, strain panel (AID 1159580);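 also: tested at 20 µM; growth read once vehicle control cultures reached saturation at 30 °C; 1 = growth at the plate median or of vehicle wells; lower values mean less growth of the strain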
Details: S. cerevisiae deletion strains, growth OD

Measured: normalized growth

CCCc1nc(C(C)(C)O)c(C(=O)OCc2oc(=O)oc2C)n1Cc1ccc(-c2ccccc2-c2nn[nH]n2)cc1
inactive: locus YAL013W, strain DEP1, active compounds read low 0.99 | locus YAL021C, strain ccr4, active compounds read low 0.976 | locus YAL026C, strain drs2, active compounds read low 0.966 | locus YAL030W, strain snc1, active compounds read low 0.955 | locus YBL061C, strain skt5, active compounds read low 0.979 | locus YBR009C, strain hhf1, active compounds read low 1 | locus YBR021W, strain FUR4, active compounds read low 0.987 | locus YBR023C, strain chs3, active compounds read low 0.961 | locus YBR171W, strain sec66, active compounds read low 0.957 | locus YBR229C, strain ROT2, active compounds read low 0.989 | locus YBR231C, strain swc5, active compounds read low 0.974 | locus YBR279W, strain paf1, active compounds read low 0.973 | locus YCL011C, strain gbp2, active compounds read low 0.945 | locus YCL016C, strain dcc1, active compounds read low 0.994 | locus YCL029C, strain bik1, active compounds read low 0.982 | locus YCL069W, strain vba3, active compounds read low 0.987 | locus YCR088W, strain abp1, active compounds read low 0.977 | locus YDL005C, strain med2, active compounds read low 0.983 | locus YDL035C, strain GPR1, active compounds read low 1 | locus YDL040C, strain nat1, active compounds read low 0.976 | locus YDL074C, strain BRE1, active compounds read low 1.01 | locus YDL101C, strain DUN1, active compounds read low 0.991 | locus YDL134C, strain PPH21, active compounds read low 0.986 | locus YDL185W, strain tfp1, active compounds read low 0.983 | locus YDL192W, strain arf1, active compounds read low 0.985 | locus YDR001C, strain nth1, active compounds read low 0.945 | locus YDR069C, strain doa4, active compounds read low 0.956 | locus YDR101C, strain arx1, active compounds read low 0.994 | locus YDR137W, strain rgp1, active compounds read low 0.943 | locus YDR150W, strain NUM1, active compounds read low 1 | locus YDR159W, strain sac3, active compounds read low 0.933 | locus YDR162C, strain NBP2, active compounds read low 1 | locus YDR195W, strain ref2 0.922 | locus YDR297W, strain sur2, active compounds read low 0.981 | locus YDR318W, strain mcm21, active compounds read low 0.994 | locus YDR334W, strain swr1, active compounds read low 0.945 | locus YDR335W, strain msn5, active compounds read low 0.952 | locus YDR388W, active compounds read low 0.987 | locus YDR392W, strain spt3, active compounds read low 1.02 | locus YDR502C, strain sam2, active compounds read low 0.986 | locus YEL003W, strain gim4, active compounds read low 0.972 | locus YEL037C, strain rad23, active compounds read low 0.968 | locus YEL061C, strain CIN8 (second series), active compounds read low 0.955 | locus YEL061C, strain CIN8, active compounds read low 1.01 | locus YER015W, strain faa2, active compounds read low 0.99 | locus YER016W, strain bim1, active compounds read low 0.967 | locus YER110C, active compounds read low 0.985 | locus YER111C, strain swi4, active compounds read low 0.965 | locus YER155C, strain BEM2 (second series), active compounds read low 0.906 | locus YER155C, strain BEM2, active compounds read low 1.02 | locus YER167W, strain BCK2, active compounds read low 0.99 | locus YFR010W, strain ubp6, active compounds read low 0.967 | locus YGL078C, strain dbp3, active compounds read low 0.99 | locus YGL086W, strain mad1, active compounds read low 0.986 | locus YGL167C, strain pmr1, active compounds read low 0.957 | locus YGL173C, strain kem1, active compounds read low 0.985 | locus YGL227W, strain vid30, active compounds read low 0.96 | locus YGL240W, strain doc1, active compounds read low 0.949 | locus YGL248W, strain PDE1, active compounds read low 0.99 | locus YGL253W, strain hxk2, active compounds read low 0.962 | locus YGR078C, strain PAC10, active compounds read low 1.02 | locus YGR135W, strain pre9, active compounds read low 0.995 | locus YGR229C, strain SMI1, active compounds read low 1 | locus YGR252W, strain gcn5, active compounds read low 1.02 | locus YHR013C, strain ard1, active compounds read low 0.978 | locus YHR027C, strain rpn1, active compounds read low 0.973 | locus YHR030C, strain SLT2, active compounds read low 0.99 and 0.967 | locus YHR079C, strain IRE1 (second series), active compounds read low 0.984 | locus YHR079C, strain IRE1, active compounds read low 0.954 | locus YHR094C, strain hxt1, active compounds read low 0.989 | locus YHR129C, strain ARP1, active compounds read low 0.987 | locus YHR142W, strain chs7, active compounds read low 1 | locus YHR200W, strain rpn10, active compounds read low 0.981 | locus YIL066C, strain RNR3, active compounds read low 0.994 | locus YIL073C, strain SPO22, active compounds read low 1.02 | locus YIL125W, strain kgd1, active compounds read low 0.989 | locus YIR030C, strain dcg1, active compounds read low 0.982 | locus YJL092W, strain hpr5, active compounds read low 0.982 | locus YJL095W, strain BCK1 (second series), active compounds read low 0.973 | locus YJL095W, strain BCK1, active compounds read low 0.987 and 0.988 | locus YJL115W, strain asf1, active compounds read low 0.967 | locus YJL129C, strain trk1, active compounds read low 0.965 | locus YJL134W, strain LCB3, active compounds read low 0.994 | locus YJL154C, strain vps35, active compounds read low 0.966 | locus YJL164C, strain tpk1, active compounds read low 0.996 | locus YJL166W, strain qcr8, active compounds read low 0.966 | locus YJL168C, strain set2, active compounds read low 0.997 | locus YJL187C, strain SWE1 (second series), active compounds read low 0.987 | locus YJR043C, strain POL32, active compounds read low 0.997 | locus YJR066W, strain TOR1, active compounds read low 0.931 | locus YJR075W, strain HOC1, active compounds read low 1.01
